Test results taken from PubChem BioAssay (Tox21).
Values without a mark were called inactive. Active and inactive are the calls of the source. Calls come from the whole dose curve; as a rule, active = well fitted curve in the direction sought with a large enough effect in the repeat runs; inconclusive = weak or mixed curves; inactive = flat fitted curve, though single readings scatter.

Assay: qHTS assay to test for compound auto fluorescence at 460 nm (blue) in HepG2 cell free culture (AID 720685)
Conditions: Cell-free culture medium, blue autofluorescence 405/460 nm; series mostly up to 91.3 µM
Source text: U.S. Tox21 Program National Center for Advancing Translational Sciences [NCATS] NIH Chemical Genomics Center [NCGC] U.S. Environmental Protection Agency [EPA] National Institutes of Environmental Health Sciences [NIEHS] National Toxicology Program [NTP] U.S. Food and Drug Administration [FDA] Tox21 Assay Overview: Compound auto fluorescence often interferes with screening of the compound library against various biological targets and signaling pathways. Some of these compounds may have fluorophoric properties. Such properties may interfere with the assay outputs resulting in false positives and/or negatives. To decrease such complications and ensure the compound activities are relevant in terms of biological response, the Tox21 10K compound library was screened for auto fluorescence. From the fluorophores used as reporter signals in our screening assays, the auto fluorescence equivalencies of compounds against three fluorophores have been evaluated: Triamterene, Fluorescein and Rose Bengal sodium for blue, green and red fluorescence, respectively. The fluorescence intensities were measured using Excitation/Emission wavelengths at 405/460nm, 485/535nm and 540/590nm for blue, green and red labels, respectively. This assay includes the blue fluorescence data.
Tox21 Assay Protocol Summary: 5 uL of culture medium (MEM containing 10% FBS) per well was dispensed into black wall/clear bottom 1536-well plates using a Multidrop Combi Dispenser (ThermoFisher Scientific, Waltham, MA). After 23 nL compound or DMSO vehicle was transferred into assay plate by a pintool work station (Kalypsys, San Diego, CA), fluorescence intensities in the assay plates were measured by an Envision (PerkinElmer, Shelton, CT) plate reader using three labels for measuring blue, green and red fluorescence at […] 460, 535 and 590nm respectively.
% is set by controls: 0 for no effect and ±100 for the full control effect.

| Structure (SMILES) | outcome | fluorescence, % of fluorescent control |
| --- | --- | --- |
| CC1CCCCC1NC(=O)Nc1ccccc1 (stereo not given) | inactive |  |
| N#CCNCC#N | inactive |  |
| ClCC(Cl)(Cl)Cl | inactive |  |
| COP(=S)(OC)Oc1c(Cl)cc(C)cc1Cl | inactive |  |
| CN(C)CCc1ccc(O)cc1 | inactive |  |
| CCOP(=S)(OCC)SCSc1ccc(Cl)cc1 | inactive |  |
| [Cl][Sn]([Cl])([Cl])[Cl] | inactive |  |
| c1coc(-c2nc3ccccc3[nH]2)c1 | inactive |  |
| COC(C)(C)C | inactive |  |
| CCCCCCI | inactive |  |
| CSc1ccc(C(=O)C(C)(C)N2CCOCC2)cc1 | inactive |  |
| C[N+](=O)[O-] | inactive |  |
| O=C(Oc1ccc(Br)cc1)N1CCN2CCC1CC2 | inactive |  |
| Nc1n[nH]c(N)n1 | inactive |  |
| CCCCN(CCCCO)N=O | inactive |  |
| C(CCOCC1CO1)COCC1CO1 (stereo not given) | inactive |  |
| CC1(C(=O)Nc2ccc(O)c(Cl)c2Cl)CCCCC1 | inactive |  |
| OC(Cn1cncn1)(c1ccc(F)cc1)c1ccccc1F (stereo not given) | inactive |  |
| C=CCC1=C(C)[C@@H](OC(=O)[C@@H]2[C@@H](C=C(C)C)C2(C)C)CC1=O | inactive |  |
| O=C(CCN1CC1)OCC(CO)(COC(=O)CCN1CC1)COC(=O)CCN1CC1 | inactive |  |

| Structure (SMILES) | outcome | fluorescence, % of fluorescent control |
| --- | --- | --- |
| COc1ccc2c(c1OC)CN1CCc3cc4c(cc3C1C2)OCO4 (stereo not given) |  | -0.0388% [at 18.6 µM] |
| CC(C)NCC(O)c1ccc(N)c(C#N)c1 (stereo not given) | inactive |  |
| O=NN1CCCCC1 | inactive |  |
| C#CCN1C(=O)COc2cc(F)c(N3C(=O)C4=C(CCCC4)C3=O)cc21 | inactive |  |
| Oc1c(Cl)cccc1Cl | inactive |  |
| Cc1cnc[nH]1 | inactive |  |
| BrCCCCCCBr | inactive |  |
| CCNc1nc(NC(C)C)nc(OC)n1 | inactive |  |
| CCC(Cl)[N+](=O)[O-] (stereo not given) | inactive |  |
| CCN(Cc1ccc(Cl)nc1)/C(=C/[N+](=O)[O-])NC | inactive |  |
| COc1cc(OC)nc(NC(=O)NS(=O)(=O)c2ncccc2C(=O)N(C)C)n1 | inactive |  |
| Nc1ccccc1Cl | inactive |  |
| C1CCC(C2CCCCC2)CC1 | inactive |  |
| CCC(C)n1c(=O)[nH]c(C)c(Br)c1=O (stereo not given) | inactive |  |
| CCSC(=O)N(CC)C1CCCCC1 | inactive |  |
| CCCSP(=S)(OCC)Oc1ccc(Cl)cc1Cl (stereo not given) | inactive |  |
| CN1CCC(O)(c2ccc(F)cc2)C(C(=O)c2ccc(F)cc2)C1 (stereo not given) | inactive |  |
| OCCBr | inactive |  |
| ClC(Cl)C(Cl)Cl | inactive |  |
| COc1ccc(C(=O)N2CCCC2=O)cc1 | inactive |  |
